Data published in the supplement of paper PMC10849652.
About 7,900 targets were measured; listed, in parts, are those with a hit and a random draw of the rest. About 0.6% of all pairs of compound and target were hits.

How the values were obtained:
Assay in all cases: log2 fold change, soluble protein after heating vs DMSO (PISA); higher = thermal stabilisation; K562 cells, 10 uM, 30 min; active = over 0.2 and 3.5 SD of the protein, either way, in both replicates (recomputed)
[1] = compound: C1COCCN1CCN2C3=CC=CC=C3N=C2NC(=O)C4=CC(=CC=C4)[N+](=O)[O-] [IRAK-1-4 Inhibitor I]
Method in brief: (§1)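 K562 cells (2×10^6 cells/mL) were treated with 10 μM compound for 30 min, and aliquots were heated for 3 min over 48°C-58°C. Pooled aliquots were extracted in PBS with 0.5% NP-40 at 4°C, and the supernatant after 21,000xg for 90 min was measured by TMTpro 16plex LC-MS/MS with channel sums equalised. Reported thermal stability, relative to control samples and from duplicates, is a log2 fold change.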

[2] = compound: C=CC(=O)N1CCC[C@@H](n2nc(-c3ccc(Oc4ccccc4)cc3)c3c(N)ncnc32)C1 [ibrutinib]
Method in brief: as §1

[3] = compound: CC(=O)c1cnc2ccc(-c3cc(Cl)c(O)c(Cl)c3)nc2c1N[C@H]1CC[C@H](CN(C)C)CC1
Method in brief: as §1

[4] = compound: CC(C)(C)Cn1c(N)nc2ccc(-c3[nH]c(C(C)(C)C)nc3-c3ccc(F)cc3)nc21 [ralimetinib]
Method in brief: as §1

[5] = compound: CC(C)(O)CC(=O)NCCn1ccc2ncnc(Nc3ccc(Oc4cccc(C(F)(F)F)c4)c(Cl)c3)c21
Method in brief: as §1

[6] = compound: CC(C)C1=C2N=C(C=C(N2N=C1)NCC3=CC=CC=C3)NCCCCCCN
Method in brief: as §1

[7] = compound: CC(C)C[C@@H](C=O)NC(=O)[C@H](CC(C)C)NC(=O)[C@H](CC(C)C)NC(=O)OCc1ccccc1
Method in brief: as §1

[8] = compound: CC(C)N(C[C@H]1O[C@@H](n2cnc3c(N)ncnc32)[C@H](O)[C@@H]1O)[C@H]1C[C@@H](CCc2nc3cc(C(C)(C)C)ccc3[nH]2)C1 [pinometostat]
Method in brief: as §1

[9] = compound: CC1=C(C(CC(=O)N1)C2=CC=C(C=C2)C(F)(F)F)C(=O)NC3=C(C=C4C(=C3)C=NN4)F
Method in brief: as §1

[10] = compound: CC1=C(C2=C(C=C1)C(=O)C3=CC=CC=C3N2CCCN)C
Method in brief: as §1

[11] = compound: CC1=C(C=C(C=C1)NC(=O)C2=CC(=CC=C2)C(C)(C)C#N)NC3=CC4=C(C=C3)N=CN(C4=O)C
Method in brief: as §1

[12] = compound: CC1=C(C=C(C=C1)NC(=O)C2=CC(=CC=C2)N(C)C)NC(=O)C3=CC=C(C=C3)O
Method in brief: as §1

[13] = compound: CC1=CC=C(C=C1)SC2=C3C=C(SC3=CN=C2)C(=O)N
Method in brief: as §1

[14] = compound: CC1=NC(=CC=C1)C2=C(N=C(N2)C(C)(C)C)C3=CC4=NC=CN=C4C=C3
Method in brief: as §1

[15] = compound: CCCCN(Cc1ccc(C(=O)NO)cc1)C(=O)Nc1ccccc1 [Nexturastat A]
Method in brief: as §1

[16] = compound: CCCS(=O)(=O)Nc1ccc(F)c(C(=O)c2c[nH]c3ncc(-c4ccc(Cl)cc4)cc23)c1F [vemurafenib]
Method in brief: as §1

[17] = compound: CCCS(=O)(=O)Nc1ccc(F)c(C(=O)c2c[nH]c3ncc(Cl)cc23)c1F
Method in brief: as §1

[18] = compound: CCCc1cc(C)[nH]c(=O)c1CNC(=O)c1cc(-c2ccnc(N3CCN(C)CC3)c2)cc2c1cnn2C(C)C
Method in brief: as §1

[19] = compound: CCN(CC)Cc1ccc2cc(COC(=O)Nc3ccc(C(=O)NO)cc3)ccc2c1 [givinostat]
Method in brief: as §1

[20] = compound: CCN(CCCOc1ccc2c(Nc3cc(CC(=O)Nc4cccc(F)c4)[nH]n3)ncnc2c1)CCOP(=O)(O)O [barasertib]
Method in brief: as §1

Measured: log2 fold change

NCK1 (UniProt P16333)
inactive: [1] -0.178 | [2] -0.154 | [3] -0.252 | [4] 0.044 | [5] -0.038 | [6] -0.283 | [7] 0.082 | [8] 0.076 | [9] 0.005 | [10] 0.039 | [11] 0.166 | [12] -0.068 | [13] 0.208 | [14] 0.102 | [15] 0.12 | [16] 0.031 | [17] 0.116 | [18] 0.08 | [19] 0.211 | [20] 0.189

MKNK1 (UniProt Q9BUB5)
Chain of UniProt Q9BUB5 (Q9BUB5 whole entry, looked up): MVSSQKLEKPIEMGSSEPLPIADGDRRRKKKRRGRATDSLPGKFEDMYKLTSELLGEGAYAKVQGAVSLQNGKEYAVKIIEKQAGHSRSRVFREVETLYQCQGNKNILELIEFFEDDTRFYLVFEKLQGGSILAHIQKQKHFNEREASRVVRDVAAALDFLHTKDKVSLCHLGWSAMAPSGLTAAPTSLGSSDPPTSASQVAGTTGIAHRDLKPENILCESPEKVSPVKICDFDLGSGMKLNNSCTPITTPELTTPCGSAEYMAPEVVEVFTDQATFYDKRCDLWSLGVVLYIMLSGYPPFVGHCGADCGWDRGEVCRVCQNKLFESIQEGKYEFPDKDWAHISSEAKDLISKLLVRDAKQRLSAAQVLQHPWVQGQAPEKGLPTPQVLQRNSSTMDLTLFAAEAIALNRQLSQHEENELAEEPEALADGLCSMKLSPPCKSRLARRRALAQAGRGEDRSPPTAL
inactive: [1] -0.078 | [2] -0.034 | [3] 0.059 | [4] 0.117 | [5] -0.032 | [6] -0.065 | [7] 0.168 | [8] -0.019 | [9] -0.018 | [10] 0.057 | [11] -0.008 | [12] -0.051 | [13] 0.03 | [14] 0.115 | [15] -0.094 | [16] 0.021 | [17] 0.035 | [18] 0.022 | [19] 0.012 | [20] 0.033

MITD1 (UniProt Q8WV92)
Chain of UniProt Q8WV92 (Q8WV92 whole entry, looked up): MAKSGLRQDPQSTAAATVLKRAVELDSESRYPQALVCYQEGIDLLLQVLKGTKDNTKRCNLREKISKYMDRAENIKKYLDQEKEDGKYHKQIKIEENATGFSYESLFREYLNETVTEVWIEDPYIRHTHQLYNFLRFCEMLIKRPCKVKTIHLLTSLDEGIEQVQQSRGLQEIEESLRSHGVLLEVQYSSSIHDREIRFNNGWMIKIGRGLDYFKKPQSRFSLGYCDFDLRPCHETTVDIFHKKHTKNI
inactive: [1] -0.043 | [2] 0.03 | [3] 0 | [4] -0.002 | [5] -0.296 | [7] -0.002 | [8] 0.082 | [9] -0.101 | [10] 0.047 | [11] -0.124 | [12] 0.072 | [13] -0.043 | [14] -0.043 | [15] -0.026 | [16] 0.069 | [17] 0 | [18] -0.093 | [19] -0.047 | [20] 0.042
active: [6] -0.77

MSTO1 (UniProt Q9BUK6)
Chain of UniProt Q9BUK6 (Q9BUK6 whole entry, looked up): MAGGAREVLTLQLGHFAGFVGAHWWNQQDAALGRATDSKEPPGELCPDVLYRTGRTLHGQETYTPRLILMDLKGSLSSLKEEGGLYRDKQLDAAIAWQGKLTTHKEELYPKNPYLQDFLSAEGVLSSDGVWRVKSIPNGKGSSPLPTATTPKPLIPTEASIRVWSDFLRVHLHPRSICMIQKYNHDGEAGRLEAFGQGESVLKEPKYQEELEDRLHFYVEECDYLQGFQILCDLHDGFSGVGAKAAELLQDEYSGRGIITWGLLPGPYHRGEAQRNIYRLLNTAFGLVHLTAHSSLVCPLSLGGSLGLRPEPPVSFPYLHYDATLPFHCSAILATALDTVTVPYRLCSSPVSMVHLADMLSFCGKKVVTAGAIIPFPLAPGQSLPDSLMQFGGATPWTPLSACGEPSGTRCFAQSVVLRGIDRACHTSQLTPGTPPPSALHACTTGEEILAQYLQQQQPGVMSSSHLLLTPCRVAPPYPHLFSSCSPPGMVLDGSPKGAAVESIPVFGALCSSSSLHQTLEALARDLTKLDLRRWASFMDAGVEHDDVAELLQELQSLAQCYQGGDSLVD
inactive: [1] 0.012 | [2] 0.009 | [3] -0.003 | [4] -0.028 | [5] -0.162 | [6] -0.105 | [7] -0.003 | [8] -0.002 | [9] -0.027 | [10] 0.043 | [11] -0.032 | [12] -0.052 | [13] -0.02 | [14] 0.024 | [15] -0.118 | [16] 0.052 | [17] 0.018 | [18] -0.012 | [19] 0.011 | [20] 0.037

NASP (UniProt P49321)
Chain of UniProt P49321 (P49321 whole entry, looked up): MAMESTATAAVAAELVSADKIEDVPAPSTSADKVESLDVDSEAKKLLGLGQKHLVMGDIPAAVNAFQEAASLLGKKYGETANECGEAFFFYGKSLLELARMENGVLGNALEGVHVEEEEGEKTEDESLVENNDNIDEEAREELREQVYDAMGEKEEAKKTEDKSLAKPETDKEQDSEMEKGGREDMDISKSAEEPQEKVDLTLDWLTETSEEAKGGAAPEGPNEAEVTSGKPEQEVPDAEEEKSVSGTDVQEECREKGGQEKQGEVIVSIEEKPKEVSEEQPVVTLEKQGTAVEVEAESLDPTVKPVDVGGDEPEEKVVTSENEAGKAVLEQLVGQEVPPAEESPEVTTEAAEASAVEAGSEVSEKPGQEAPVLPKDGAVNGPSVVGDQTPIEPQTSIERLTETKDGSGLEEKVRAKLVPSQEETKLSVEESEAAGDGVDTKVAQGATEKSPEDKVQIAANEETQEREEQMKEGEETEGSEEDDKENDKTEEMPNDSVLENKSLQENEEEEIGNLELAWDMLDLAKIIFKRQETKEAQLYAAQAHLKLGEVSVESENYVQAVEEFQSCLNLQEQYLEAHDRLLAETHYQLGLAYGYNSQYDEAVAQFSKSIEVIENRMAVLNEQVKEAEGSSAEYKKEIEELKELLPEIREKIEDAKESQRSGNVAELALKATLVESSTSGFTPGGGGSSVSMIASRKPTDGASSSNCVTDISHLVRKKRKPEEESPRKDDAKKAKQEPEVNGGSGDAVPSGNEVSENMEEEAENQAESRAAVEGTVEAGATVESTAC
inactive: [1] 0.01 | [2] -0.044 | [3] 0.033 | [4] 0.019 | [5] -0.004 | [6] -0.05 | [7] -0.009 | [8] -0.048 | [9] -0.021 | [10] -0.09 | [11] 0.012 | [12] -0.033 | [13] 0 | [14] 0.009 | [15] -0.058 | [16] 0.037 | [17] 0.038 | [18] -0.006 | [19] 0.001 | [20] 0.027

NME2P1 (UniProt O60361)
Chain of UniProt O60361 (O60361 whole entry, looked up): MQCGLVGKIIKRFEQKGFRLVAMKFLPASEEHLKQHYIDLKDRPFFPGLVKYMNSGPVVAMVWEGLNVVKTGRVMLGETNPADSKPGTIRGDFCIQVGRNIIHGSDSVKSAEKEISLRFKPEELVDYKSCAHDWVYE
inactive: [1] -0.019 | [2] -0.18 | [3] -0.033 | [4] 0.032 | [5] -0.024 | [6] -0.072 | [7] -0.135 | [8] 0.037 | [9] 0.149 | [10] 0.031 | [11] 0.06 | [12] 0.017 | [13] 0.065 | [14] 0.004 | [15] -0.164 | [16] 0.038 | [17] -0.043 | [18] -0.102 | [19] 0.09 | [20] 0.12

MRPS5 (UniProt P82675)
inactive: [1] -0.071 | [2] 0.057 | [3] -0.019 | [4] 0 | [5] -0.088 | [6] -0.083 | [7] 0.078 | [8] 0.056 | [9] -0.112 | [10] -0.207 | [11] 0.08 | [12] -0.086 | [13] -0.005 | [14] 0.004 | [15] 0.159 | [16] -0.048 | [17] 0.062 | [18] 0.016 | [19] 0.013 | [20] 0.023

PAFAH1B3 (UniProt Q15102)
Chain of UniProt Q15102 (Q15102 whole entry, looked up): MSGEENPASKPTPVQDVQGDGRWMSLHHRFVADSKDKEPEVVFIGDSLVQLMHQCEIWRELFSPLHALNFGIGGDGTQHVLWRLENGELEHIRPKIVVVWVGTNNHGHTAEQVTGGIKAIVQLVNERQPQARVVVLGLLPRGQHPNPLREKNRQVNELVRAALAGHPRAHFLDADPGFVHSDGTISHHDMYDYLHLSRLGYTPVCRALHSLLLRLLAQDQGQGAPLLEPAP
active: [10] 0.305
inactive: [1] -0.041 | [2] 0.008 | [3] -0.119 | [4] 0.009 | [5] -0.137 | [6] -0.055 | [7] -0.078 | [8] 0.023 | [9] 0 | [11] 0 | [12] -0.096 | [13] 0.098 | [14] 0.03 | [15] 0.019 | [16] -0.014 | [17] -0.012 | [18] 0.005 | [19] -0.022 | [20] 0.035
